19 compounds from PubChem BioAssay can be followed below.

Unmarked numbers belong to inactive results. For some assays here: Measured potencies and affinities stand elsewhere. Calls of active or inactive are those of the source. Unless noted, how the calls were made is not given here.

The nature of test [1]: antimalarial activity against Dd2 strain (AID 2302;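 active means growth inhibition above 50% at the single 2 µM test dose, taken to imply half-maximal potency below 2 µM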;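 further: 0% = DMSO untreated growth and 100% = chloroquine plus artemisinin killed control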). The note with it: P. falciparum Dd2 in RBCs, LDH growth readout, 72 h; at 2 µM; active compounds read high.
Test [2] can be described thus: HepG2 cytotoxicity, primary screen, cytotoxicity control for P. falciparum antimalarial project, cell-based, ATP luminescence (AID 2303;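 active means inhibition above 50%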;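 further: 0% = DMSO wells and 100% = digitonin-killed cells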). The conditions noted are these: HepG2 viability, 24-48 h, at 10 µM, active compounds read high.
The target in test [3] is L-lactate dehydrogenase (Plasmodium falciparum (isolate CDC / Honduras)) (UniProt Q27743). In words: PfLDH activity inhibition – cell lysate, 3D7 strain, counter-screen for P. falciparum growth inhibition project (AID 2304).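 Further: 0% = vehicle and 100% = reference inhibitor.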 The note with it: P. falciparum 3D7 crude extract, LDH APAD/NBT absorbance; at 2 µM; active compounds read high. For orientation: Counterscreens check selectivity or assay interference.
Sequence of L-lactate dehydrogenase (Plasmodium falciparum (isolate CDC / Honduras)) (Q27743 whole entry, looked up): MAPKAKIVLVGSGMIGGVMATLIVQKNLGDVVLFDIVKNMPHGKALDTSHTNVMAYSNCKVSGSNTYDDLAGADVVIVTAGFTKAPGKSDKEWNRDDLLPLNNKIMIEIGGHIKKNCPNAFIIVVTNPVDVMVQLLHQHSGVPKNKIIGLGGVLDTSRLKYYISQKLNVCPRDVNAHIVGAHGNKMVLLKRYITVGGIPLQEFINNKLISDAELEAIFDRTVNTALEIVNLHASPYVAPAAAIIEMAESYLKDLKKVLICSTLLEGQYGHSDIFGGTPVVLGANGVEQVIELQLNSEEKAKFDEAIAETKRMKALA

Test [4] can be described thus: inhibition of 3D7 malaria parasite growth – strain 3D7 (AID 2306).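 Further: 0% = DMSO wells and 100% = chloroquine plus artemisinin control wells.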 The conditions noted are these: P. falciparum 3D7 erythrocytic growth, LDH absorbance, 72 h; at 2 µM; active compounds read high.
In test [5] the target is Calcium-dependent protein kinase 1 (Plasmodium falciparum (isolate 3D7)) (UniProt P62344). The experiment in a line: PfCDPK1 kinase inhibitors, biochemical, TCAMS library (AID 1159585; cut-off not given, nearly all actives have IC50 up to about 0.98 µM;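 further: inhibitors leave more ATP so luminescence rises with inhibition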). The conditions noted are these: recombinant PfCDPK1, Kinase-Glo ATP depletion luminescence. A general note: In Kinase-Glo more light means more ATP remaining.
Sequence of Calcium-dependent protein kinase 1 (Plasmodium falciparum (isolate 3D7)) (P62344 whole entry, looked up): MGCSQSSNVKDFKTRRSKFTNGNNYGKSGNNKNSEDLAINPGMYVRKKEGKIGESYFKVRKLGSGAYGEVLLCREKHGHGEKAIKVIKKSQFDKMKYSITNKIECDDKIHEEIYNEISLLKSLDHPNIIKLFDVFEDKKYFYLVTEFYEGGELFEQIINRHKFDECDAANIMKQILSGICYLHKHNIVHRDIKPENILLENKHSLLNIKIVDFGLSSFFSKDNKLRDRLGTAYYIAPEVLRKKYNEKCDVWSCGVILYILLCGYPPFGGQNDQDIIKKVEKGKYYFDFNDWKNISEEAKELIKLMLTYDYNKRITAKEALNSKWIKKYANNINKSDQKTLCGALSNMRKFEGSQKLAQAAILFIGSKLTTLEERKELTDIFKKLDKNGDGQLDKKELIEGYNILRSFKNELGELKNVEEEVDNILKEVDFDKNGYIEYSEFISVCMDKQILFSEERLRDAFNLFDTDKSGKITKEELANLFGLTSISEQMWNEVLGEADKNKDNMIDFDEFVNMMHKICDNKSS
Test [6] has as its target Plasmodium falciparum protein kinase 6 (PK6, PF3D7_1337100) (UniProt Q8IDW1). In words: PfPK6 kinase inhibitors, biochemical, TCAMS library (AID 1159586). The conditions noted are these: recombinant PfPK6, Kinase-Glo ATP depletion luminescence.
Test [7] addresses Protein kinase 7 (PK7), Plasmodium falciparum 3D7 (PF3D7_0213400) (UniProt Q7YTF7). In words: inhibition of Plasmodium PK7 catalytic activity – biochemical, TCAMS antimalarial set, Kinase-Glo luminescence (AID 1159587). The conditions noted are these: recombinant PfPK7, Kinase-Glo ATP depletion luminescence.
The target of test [8] is Calcium-dependent protein kinase 4 (Plasmodium falciparum (isolate 3D7)) (UniProt Q8IBS5). In words: PfCDPK4 kinase inhibitors, biochemical, TCAMS library (AID 1159588; cut-off not given, nearly all actives have IC50 up to about 0.91 µM). The conditions noted are these: recombinant PfCDPK4, Kinase-Glo ATP depletion luminescence.
Sequence of Calcium-dependent protein kinase 4 (Plasmodium falciparum (isolate 3D7)) (Q8IBS5 whole entry, looked up): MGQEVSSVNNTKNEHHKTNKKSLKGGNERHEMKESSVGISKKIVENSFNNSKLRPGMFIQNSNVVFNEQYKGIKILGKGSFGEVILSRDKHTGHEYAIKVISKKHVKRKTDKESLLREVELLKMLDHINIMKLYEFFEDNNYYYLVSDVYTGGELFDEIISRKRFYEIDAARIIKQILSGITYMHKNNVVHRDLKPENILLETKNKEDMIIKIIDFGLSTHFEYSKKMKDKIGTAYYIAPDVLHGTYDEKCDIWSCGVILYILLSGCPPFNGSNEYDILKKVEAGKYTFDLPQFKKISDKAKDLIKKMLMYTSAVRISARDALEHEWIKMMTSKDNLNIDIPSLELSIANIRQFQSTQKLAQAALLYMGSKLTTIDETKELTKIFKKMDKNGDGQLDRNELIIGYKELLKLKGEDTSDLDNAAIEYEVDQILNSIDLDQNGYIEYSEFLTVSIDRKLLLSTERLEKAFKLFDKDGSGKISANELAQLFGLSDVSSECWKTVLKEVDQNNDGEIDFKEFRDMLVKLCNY

Sequence of Protein kinase 7 (PK7), Plasmodium falciparum 3D7 (PF3D7_0213400) (Q7YTF7 1-343): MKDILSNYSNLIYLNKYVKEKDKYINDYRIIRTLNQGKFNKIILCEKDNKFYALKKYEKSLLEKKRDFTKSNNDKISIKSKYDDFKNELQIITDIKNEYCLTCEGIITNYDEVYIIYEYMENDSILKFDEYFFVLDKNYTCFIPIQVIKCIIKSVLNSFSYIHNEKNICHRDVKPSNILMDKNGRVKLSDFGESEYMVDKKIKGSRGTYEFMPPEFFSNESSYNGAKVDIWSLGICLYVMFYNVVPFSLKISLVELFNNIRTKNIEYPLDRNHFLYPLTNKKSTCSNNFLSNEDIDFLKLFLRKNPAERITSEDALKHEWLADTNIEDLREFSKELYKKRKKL
Sequence of Plasmodium falciparum protein kinase 6 (PK6, PF3D7_1337100) (Q8IDW1 1-305): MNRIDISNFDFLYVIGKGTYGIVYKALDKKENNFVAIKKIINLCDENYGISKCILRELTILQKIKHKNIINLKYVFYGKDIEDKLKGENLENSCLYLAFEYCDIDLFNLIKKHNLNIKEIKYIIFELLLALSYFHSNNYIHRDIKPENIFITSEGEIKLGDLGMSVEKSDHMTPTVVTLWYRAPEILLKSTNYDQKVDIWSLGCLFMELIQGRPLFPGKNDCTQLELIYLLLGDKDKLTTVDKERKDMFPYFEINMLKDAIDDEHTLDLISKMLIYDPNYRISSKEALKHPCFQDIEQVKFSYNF

A word on the inhibition: it is the change of the read-out against control, counted positive when it falls. Consider `CCCCNc1cc(NCCCC)c2c(n1)[nH]c1ccccc12`, for which the growth inhibition in test [1] is 94% (active); in test [4], 100% (active). Further, the inhibition in test [2] was 13%; in test [3] it was -1%. Further, the outcome in test [5], in test [6], in test [7] and in test [8] was inactive.
Take `CC1(C)N=C(N)N=C(N)N1OCc1cc2ccccc2cc1CON1C(N)=NC(N)=NC1(C)C`: the growth inhibition in test [1] is 51% (active); in test [4], 92% (active). In addition, the inhibition in test [2] was 0%; in test [3] it was -5%. In addition, the outcome in test [5], in test [6], in test [7] and in test [8] was inactive.
On to `O=C(NCCCCN1CCC(c2c[nH]c3ccccc23)CC1)c1ccc(-c2ccc(C(F)(F)F)cc2)cc1`, for which the growth inhibition in test [1] was 22%; in test [4] it was 98% (active). The inhibition in test [2] is 34%; in test [3], -1%. Also, the outcome in test [5], in test [6], in test [7] and in test [8] was inactive.
On to `CCOc1c(Cl)cc(Cl)cc1CNCCCNc1nc2ccccc2[nH]1`, for which the figures for the growth inhibition in test [1] and in test [4] were 1% and 94% (active), respectively. Further, the inhibition in test [2] is 18%; in test [3] it was -7%. Further, the result in test [5], in test [6], in test [7] and in test [8] was inactive.
For the compound `Cc1cc(NC(=O)Nc2ccc3ncccc3c2)c2ccccc2n1`, the growth inhibition is 27% in test [1] and 93% (active) in test [4]. In addition, the inhibition was 6% in test [2] and -3% in test [3]. Moreover, the result in test [5], in test [6], in test [7] and in test [8] was inactive.
As to `COc1ccc(CCn2c(C3CCCCC3)nc3oc4ccccc4c(=O)c3c2=O)cc1`, the results for the growth inhibition in test [1] and in test [4] were 66% (active) and 91% (active), respectively. For the same compound, the inhibition was 12% in test [2] and -2% in test [3]. Besides, the outcome in test [5], in test [6], in test [7] and in test [8] was inactive.
With `NC1=NC(c2ccccc2)(c2ccccc2)C(=O)N1CCCCc1ccccn1`, the growth inhibition in test [1] was 56% (active); in test [4] it was 94% (active). Moreover, the inhibition in test [2] is 10%; in test [3], -4%. Moreover, the outcome in test [5], in test [6], in test [7] and in test [8] was inactive.
Consider `O=C(/C=C/c1ccc(Cl)c(Cl)c1)NCCCN1CCC(c2c[nH]c3ccccc23)CC1`, for which the growth inhibition in test [1] was 5%; in test [4], 90% (active). The inhibition in test [2] is 48%; in test [3] it was -4%. Moreover, the outcome in test [5], in test [6], in test [7] and in test [8] was inactive.
As to `CCOC(=O)N1CCN(CCCCNc2c3ccc(Cl)cc3nc3ccc(OC)cc23)CC1`, the growth inhibition in test [1] is 98% (active); in test [4], 104% (active). Also, the inhibition is 25% in test [2] and -5% in test [3]. Further, the result in test [5], in test [6], in test [7] and in test [8] was inactive.
Regarding `Cc1ccc(-n2c(=O)c3c(n4c(SC(C)C)nnc24)-c2ccccc2CC32CCCCC2)cc1`, the growth inhibition in test [1] was 88% (active); in test [4], 95% (active). Moreover, the inhibition was 8% in test [2] and 0% in test [3]. For the same compound, the result in test [5], in test [6], in test [7] and in test [8] was inactive.
On to `NC(=O)c1sc(-n2cnc3ccc(OCC4CCNCC4)cc32)cc1OCc1ccccc1C(F)(F)F`, for which the growth inhibition is 62% (active) in test [1] and 101% (active) in test [4]. The values for the inhibition in test [2] and in test [3] were 18% and -6%, respectively. For the same compound, the result in test [5], in test [6], in test [7] and in test [8] was inactive.
With `Cc1nc(C)c(CC(=O)Nc2ccc(-c3cccc(-c4nc5ccc(C(F)(F)F)cc5[nH]4)c3)cc2)s1`, the results for the growth inhibition in test [1] and in test [4] were 4% and 86% (active), respectively. The inhibition was 67% (active) in test [2] and 1% in test [3]. For the same compound, the result in test [5], in test [6], in test [7] and in test [8] was inactive.
For the compound `CC(C)c1sc(N2CCN(C)CC2)nc1C(=O)NCCc1ccc(Cl)c(Cl)c1`, the results for the growth inhibition in test [1] and in test [4] were 79% (active) and 98% (active), respectively. In addition, the inhibition in test [2] is 10%; in test [3] it was -2%. The outcome in test [5], in test [6], in test [7] and in test [8] was inactive.
For the compound `O=C(Cc1ccc(NC(=O)c2ccc(O)c(-c3ccc(Cl)c(Cl)c3)c2)cc1)NCCN1CCCCC1`, the growth inhibition in test [1] was 63% (active); in test [4] it was 95% (active). Further, the inhibition in test [2] is 12%; in test [3] it was -4%. Moreover, the result in test [5], in test [6], in test [7] and in test [8] was inactive.
Take `COc1cc(OC)c(NC(=O)C2c3ccccc3C(=O)N(CC(C)C)C2c2cccs2)cc1Cl` (configuration not stated): the growth inhibition in test [1] and in test [4] was 100% (active) each time. Besides, the inhibition is 9% in test [2] and -1% in test [3]. Moreover, the result in test [5], in test [6], in test [7] and in test [8] was inactive.
Regarding `Cc1[nH]c2c(C)cccc2c1C1CCN(CCC2CCN(C(=O)/C=C/c3ccc(Cl)c(Cl)c3)CC2)CC1`, the growth inhibition in test [1] is 79% (active); in test [4], 100% (active). Also, the inhibition is 67% (active) in test [2] and -1% in test [3]. Besides, the result in test [5], in test [6], in test [7] and in test [8] was inactive.
Take `CN(C)Cc1ccc(-c2cc3c(-c4ccc(CN(C)C)cc4)ccnc3[nH]2)cc1`: the figures for the growth inhibition in test [1] and in test [4] were 96% (active) and 100% (active), respectively. Moreover, the inhibition in test [2] is 86% (active); in test [3] it was 0%. For the same compound, the result in test [5], in test [6], in test [7] and in test [8] was inactive.
In the case of `COCCOc1ccc(C(F)(F)F)cc1NC(=O)Cc1c(F)cccc1Cl`, the results for the growth inhibition in test [1] and in test [4] were 74% (active) and 88% (active), respectively. The inhibition in test [2] is 18%; in test [3], 2%. Besides, the outcome in test [5], in test [6], in test [7] and in test [8] was inactive.
In the case of `Cc1[nH]c(C)c([N+](=O)[O-])c(=O)c1-c1ccc(Oc2ccccc2)cc1`, the growth inhibition was 97% (active) in test [1] and 98% (active) in test [4]. In addition, the inhibition in test [2] was 11%; in test [3] it was 3%. The result in test [5], in test [6], in test [7] and in test [8] was inactive.
